Assay results reported in ChEMBL document CHEMBL3988442, “University of Dundee, Small-Polar-MMV Screening Library” (2021).

molecular target: T1, Arginase-2, mitochondrial (Homo sapiens) (UniProt P78540); assay: in vitro enzyme assay to detect the production of urea directly proportional to the activity of Arginase II; format: functional; design: scale not given: in the data most compounds retested in dose-response had high values; conditions: 33.3 µM
T1 sequence (whole entry): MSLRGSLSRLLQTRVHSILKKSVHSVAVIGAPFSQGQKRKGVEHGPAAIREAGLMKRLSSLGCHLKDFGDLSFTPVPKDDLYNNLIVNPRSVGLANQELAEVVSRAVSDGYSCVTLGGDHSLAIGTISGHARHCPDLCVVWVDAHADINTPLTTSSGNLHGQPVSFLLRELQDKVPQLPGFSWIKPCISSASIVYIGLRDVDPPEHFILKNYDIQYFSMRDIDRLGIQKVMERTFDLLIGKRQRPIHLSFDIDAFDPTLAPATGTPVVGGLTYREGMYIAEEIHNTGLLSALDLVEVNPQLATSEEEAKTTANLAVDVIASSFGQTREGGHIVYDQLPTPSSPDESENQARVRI

| SMILES | Percent Effect [%] |
| --- | --- |
| CN(C)CC1(O)CCN(S(=O)(=O)c2ccc(F)cc2)C1 (stereo not given) | -3.94 |
| CCc1noc(C(C)N2CCN(Cc3nc(C)c(C)o3)CC2)n1 (stereo not given) | -0.766 |
| CS(=O)(=O)CCC(=O)NC1(c2cccc(Br)c2)CC1 | 1.43 |
| Fc1cccc(CN2CCC(c3n[nH]c4ncccc34)CC2)c1F | -1.16 |
| CN(C)C(=O)CN1CCC2(CCN(Cc3nccs3)CC2)C1=O | -60.4 |
| CCc1nnc2n1CCN(C(=O)C(C)COCc1ccccc1)C2 (stereo not given) | -1.44 |
| Cc1ccc(N2CC3(COCCN(Cc4cccnc4)C3)OCC2=O)s1 (stereo not given) | 0.645 |
| Cc1nc(C)n(CC2CN(Cc3cccnc3)CCO2)n1 (stereo not given) | 2.52 |
| COc1ccc(C2=CCN(C(=O)CN(C)CC(C)C#N)CC2)cc1 (stereo not given) | -6.84 |
| CC(NC(=O)Cn1cccn1)c1ccc2c(c1)OCCCO2 (stereo not given) | 3.92 |
| CCn1cnnc1CNC(=O)N1CCN(Cc2ccccc2)CC1 | -2.32 |
| NC(=O)Nc1cccc(Oc2ccccn2)c1 | -7.1 |
| Cc1ccc(CN(Cc2ccccn2)C2CC(C)(C)NC(C)(C)C2)s1 | -0.232 |
| CC(C)c1nccn1CCCNC(=O)c1ccc(-c2cncnc2)nc1 | 7.29 |
| Cc1nc(CN2CCN(CC(=O)Nc3c(C)cccc3C)CC2)no1 | 1.9 |
| c1cnn(Cc2nnc(C3CCN(C4CCOCC4)CC3)n2C2CC2)c1 | 5.73 |
| CCc1noc(CN2CCCC2c2noc(C3CC3)n2)n1 (stereo not given) | -10 |
| Fc1ccc(OCCCN2CCOC(Cn3cncn3)C2)cc1 (stereo not given) | -3.23 |
| CS(=O)(=O)NCCCN1CCCCC1c1cc2ccccc2[nH]1 (stereo not given) | -7.22 |
| CCC1=N[C@@]2(CC[C@@H]3CN(Cc4ccc(Cl)cc4)C[C@@H]32)C(=O)N1 | -0.955 |

| SMILES | Percent Effect [%] |
| --- | --- |
| NC(=O)C1(c2cnccn2)CCCN1Cc1cc2ccccc2o1 (stereo not given) | -2.09 |
| CS(=O)(=O)N1CCCCCC1C1CCN(c2ncccc2C#N)CC1 (stereo not given) | 0 |
| CC(C)CN1Cc2c(C(=O)N(C)C)ncn2-c2ccccc2S1(=O)=O | 0.319 |
| CC(C)N1CCC(Cc2cncc(-c3ccccc3C(=O)O)n2)CC1 | 0.699 |
| O=C(c1ccsc1)N1CC[C@H]2C[C@@H](c3nnc(C4CC4)o3)O[C@@H]2C1 | 12.3 |
| Cn1nnc2c1C(COCC1CC1)CN(C(=O)Cc1ccsc1)C2 (stereo not given) | -3.23 |
| Cc1noc(C)c1CN1CC[C@@H](OCC2CC2)[C@@H](Cc2ccccc2)C1 | 1.63 |
| Cc1ccc(CC2CCCN2CC(=O)NCc2ccccn2)cc1 (stereo not given) | 2.37 |
| CCCC1CCCN(Cc2csc(-c3cnn(C)c3)n2)CC1 (stereo not given) | -5.75 |
| COc1c(CNCC(O)c2cccc(F)c2)c(C(C)C)nn1C (stereo not given) | -0.21 |
| CC(NC(=O)NCCCO)c1ccc2c(c1)OCCO2 (stereo not given) | 3.51 |
| Cc1c(C2CCCN(C(=O)C3CC3)C2)n2c(nc1=O)CCC2 (stereo not given) | 0.232 |
| CCn1cc(CN2CCCn3nc(CCC(=O)NCCO)cc3C2)cn1 | 0 |
| Fc1ccc2[nH]c(C3CCCN3CCc3ccccn3)nc2c1 (stereo not given) | -1.2 |
| O=C(CCc1cscn1)N1CCCC1c1noc(C2CC2)n1 (stereo not given) | -2 |
| CCn1c(CN2CCCN(C(=O)OC)CC2)nc2c(F)cccc21 | 8.81 |
| Cc1nc(C)n(CC2CN(Cc3cccc(C(N)=O)c3)CCO2)n1 (stereo not given) | 0 |
| O=C(C1CC(=O)N(C2CCCC2)C1)N1CCN(CCn2cccc2)CC1 (stereo not given) | 13.5 |
| CCN(Cc1nc2c(cnn2C)c(=O)[nH]1)c1ccc(OC)c(OC)c1 | -2.8 |
| NC(=O)C1CCN(Cc2cccc(NC(=O)c3ccsc3)c2)CC1 | -2.08 |
